An excerpt weighted towards active compounds, which were near 7.9% of everything screened.
Her2 expr inh: inhibitors of human Her2 kinase expression; SKBR-3 HER2 protein level, AlphaScreen, 18-24 h; stronger effect = lower value; HER2 level % of control, % at 10 µM; hit rate 0.69% among 65,000; AID 645;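 active means HER2 level under 5% of the carrier-only control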
M1 agonist: agonists of M1 muscarinic receptor; CHO-M1 cells, Fluo-4 calcium fluorescence, agonist mode; stronger effect = higher value; B-score at 10 µM; hit rate 3% among 64,000;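 active means fluorescence rise, raw or as B-score row- and column-corrected plate score, outside the 99.7% band of its plate's samples, either direction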
PLAP activator: activators of human placental alkaline phosphatase; P05187; purified PLAP enzyme, luminescent substrate read-out; stronger effect = higher value; activation fold at 20 µM; hit rate 1.2% among 96,000; AID 696; in the data active means activation fold above about 2
Target sequence (P05187 whole entry, looked up): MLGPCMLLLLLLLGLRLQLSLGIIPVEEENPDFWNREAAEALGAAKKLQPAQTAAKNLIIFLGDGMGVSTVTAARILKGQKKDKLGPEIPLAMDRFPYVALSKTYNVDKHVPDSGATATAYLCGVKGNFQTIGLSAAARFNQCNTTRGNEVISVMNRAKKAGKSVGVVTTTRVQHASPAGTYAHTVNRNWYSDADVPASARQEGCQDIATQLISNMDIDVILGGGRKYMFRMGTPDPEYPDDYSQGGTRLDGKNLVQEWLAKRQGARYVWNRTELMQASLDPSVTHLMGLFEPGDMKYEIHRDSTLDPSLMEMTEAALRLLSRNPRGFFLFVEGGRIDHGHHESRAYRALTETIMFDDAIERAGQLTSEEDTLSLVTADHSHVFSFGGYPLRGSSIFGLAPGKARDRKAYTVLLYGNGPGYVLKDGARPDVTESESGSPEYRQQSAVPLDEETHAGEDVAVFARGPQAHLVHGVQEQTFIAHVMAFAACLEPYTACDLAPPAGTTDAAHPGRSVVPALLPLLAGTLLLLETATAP
Cav3 T inh: blocks human Cav3.2 T-type calcium channel | hit rate 4% among 100,000 | B-score at 10 µM | Cav3.2-expressing cells, Fluo-4 calcium fluorescence FDSS; stronger effect = lower value | AID 449739 | O95180;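 active means single-dose well whose peak fluorescence ratio is a statistical outlier from its plate by either plate-standardised score or position-corrected B-score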
M1 antagonist: blocks the rat M1 muscarinic receptor response to acetylcholine. P08482. CHO-M1 cells, Fluo-4 calcium, ACh EC80 antagonist mode; stronger effect = lower value. B-score at 10 µM. hit rate 3.4% among 64,000. AID 628;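 active means calcium fluorescence response, raw or row-and-column corrected B-score, differing from the plate sample mean either way at a set confidence level, mostly lower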
Hits are given with their value.

For COc1cc(/C=N/NC(=O)c2c(-c3ccccc3)noc2C)ccc1O the results were PLAP activator inactive and Cav3 T inh inactive.
`CCOC(=O)CC(=O)CSc1nc2ccccc2c(=O)n1-c1ccc(C(=O)NCCOC)cc1` gave PLAP activator inactive and Cav3 T inh inactive.
Screening Cc1ccc(CNC(N)=S)cc1 returned PLAP activator inactive and Cav3 T inh inactive.
Screening O=C(NCc1ccco1)c1cc(-c2ccncc2)nc2ccccc12 returned Her2 expr inh inactive, M1 agonist inactive, PLAP activator inactive, Cav3 T inh -5.77 and M1 antagonist inactive.
N#Cc1c(NC(=O)Cn2cnc3ccccc3c2=O)oc(-c2ccccc2)c1-c1ccccc1 was read as Her2 expr inh inactive, M1 agonist inactive, PLAP activator inactive, Cav3 T inh -10.3 and M1 antagonist inactive.
For Cc1ccc(NC(=O)c2cc(S(=O)(=O)c3ccccc3)ccc2Cl)cc1 the results were PLAP activator inactive and Cav3 T inh -5.4.
Screening c1ccc(CN2CCN(c3nc(NCc4ccco4)c4ccccc4n3)CC2)cc1 returned PLAP activator 2 and Cav3 T inh inactive.
`Nn1c(SC/C=C/c2ccccc2)nnc1-c1ccccn1` gave Her2 expr inh inactive, M1 agonist inactive, PLAP activator inactive, Cav3 T inh inactive and M1 antagonist inactive.
COc1ccc(OC)c(N2C(=O)CC(C(C)c3ccccc3)C2=O)c1 (stereo not given) was read as Her2 expr inh inactive, M1 agonist inactive, PLAP activator inactive, Cav3 T inh inactive and M1 antagonist inactive.
CCOC(=O)C(C(=O)NCc1cccc(OC)c1)c1ncc(C(F)(F)F)cc1Cl (stereo not given) was read as PLAP activator inactive and Cav3 T inh inactive.
Screening COc1cccc(CNCCSc2nnnn2C)c1OC returned PLAP activator inactive and Cav3 T inh inactive.
For O=C(CSc1nnc(-c2ccc(Cl)cc2Cl)n1C1CCCCC1)N1CCCC1 the results were PLAP activator 2 and Cav3 T inh inactive.
COC(=O)c1ccc(C)c(NS(=O)(=O)c2ccc(C)c([N+](=O)[O-])c2)c1 was read as PLAP activator inactive and Cav3 T inh -5.5.
Screening CCOC(=O)CSc1cc(=O)n(C)c2cc(Cl)ccc12 returned Her2 expr inh inactive, M1 agonist inactive, PLAP activator inactive and M1 antagonist inactive.
For COC(=O)c1[nH]c2ccc(C)cc2c1NC(=O)CN1CCCc2ccccc21 the results were Her2 expr inh -22.1, M1 agonist inactive, PLAP activator inactive, Cav3 T inh inactive and M1 antagonist inactive.
CCC(C(=O)NCc1ccco1)N(C(=O)CNS(=O)(=O)c1ccccc1)c1ccc(OC)cc1 (stereo not given) was read as PLAP activator inactive and Cav3 T inh inactive.
Screening O=C(c1ncn[nH]1)N1CCN(c2nc(-c3ccccc3)cs2)CC1 returned Her2 expr inh inactive, M1 agonist inactive, PLAP activator 2.6, Cav3 T inh inactive and M1 antagonist inactive.
Cc1cccc(OCCCCc2c(C)n[nH]c2C)c1C was read as Her2 expr inh inactive, M1 agonist inactive, PLAP activator 2.4, Cav3 T inh inactive and M1 antagonist inactive.
For O=C(Cn1nc(C(F)(F)F)c2c1CCC2)NCc1ccc(Cl)cc1 the results were Cav3 T inh -4.55.
Cc1ccccc1NS(=O)(=O)c1cc(C(=O)NCCSC2CCCCC2)ccc1C was read as PLAP activator inactive and Cav3 T inh -4.45.
For O=C(NCCc1ccc(Cl)cc1)C1CCN(S(=O)(=O)c2cccs2)CC1 the results were PLAP activator inactive and Cav3 T inh -6.67.
For CN(c1ccccc1)C(c1ccc(F)cc1)c1nnnn1C1CCCC1 (stereo not given) the results were Her2 expr inh inactive, M1 agonist inactive, PLAP activator inactive, Cav3 T inh -7.5 and M1 antagonist inactive.
Cc1cc(NC(=O)c2ccccc2-c2ccccc2C(=O)O)no1 was read as Her2 expr inh inactive, M1 agonist inactive and M1 antagonist inactive.
Cc1cccc(CN2CCCC(C(=O)N3CCc4ccccc4C3)C2)c1 (stereo not given) was read as PLAP activator inactive and Cav3 T inh inactive.
`Cc1ccc(-c2nnn(CC(=O)N3CCCc4ccccc43)n2)cc1` gave PLAP activator inactive and Cav3 T inh -4.7.

Source: PubChem BioAssay
